Screens: PubChem BioAssay, several laboratories
The list is not random: actives were taken first. Their share in the collection is about 4.1%.
aSyn 5UTR inh: MLPCN primary screen, SNCA 5' untranslated region; alpha-synuclein 5'UTR reporter, inhibitor activity; inhibition, % (tested at 7.5 µM); actives 0.82% (n = 300,000); AID 1813; in the data active = inhibition above about 60%;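 note: H4 neuroglioblastoma cells stably carrying SNCA 5'UTR luciferase fusion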
Gli-Sufu antag: antagonists of Gli-Sufu signaling; inhibition, % at 5 µM; actives 0.74% (n = 340,000); Sufu-KO-LIGHT fibroblasts, Gli luciferase reporter luminescence;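 active = inhibition above about 55%, limit read from the data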
KLF5 inh: inhibitors of KLF5 expression | AID 1700 | DLD-1 KLF5 promoter-luciferase reporter, luminescence | actives 0.23% (n = 290,000) | inhibition, % at 5 µM;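 active = inhibition above a per-plate limit of that plate's mean compound inhibition plus 3 SD, cut at about 60% in these data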;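 note: higher means less KLF5 promoter-driven luciferase light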
Mdm2-MdmX inh: inhibitors of human Mdm2/MdmX interaction | AID 485346 | actives 3% (n = 330,000) | inhibition, % at 8 µM | SaOS-2 split-luciferase Mdm2/MdmX complementation, luminescence | O15151+Q00987;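 active = inhibition of at least 50% at 8 µM in the primary screen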
Target sequence (O15151 whole entry, looked up): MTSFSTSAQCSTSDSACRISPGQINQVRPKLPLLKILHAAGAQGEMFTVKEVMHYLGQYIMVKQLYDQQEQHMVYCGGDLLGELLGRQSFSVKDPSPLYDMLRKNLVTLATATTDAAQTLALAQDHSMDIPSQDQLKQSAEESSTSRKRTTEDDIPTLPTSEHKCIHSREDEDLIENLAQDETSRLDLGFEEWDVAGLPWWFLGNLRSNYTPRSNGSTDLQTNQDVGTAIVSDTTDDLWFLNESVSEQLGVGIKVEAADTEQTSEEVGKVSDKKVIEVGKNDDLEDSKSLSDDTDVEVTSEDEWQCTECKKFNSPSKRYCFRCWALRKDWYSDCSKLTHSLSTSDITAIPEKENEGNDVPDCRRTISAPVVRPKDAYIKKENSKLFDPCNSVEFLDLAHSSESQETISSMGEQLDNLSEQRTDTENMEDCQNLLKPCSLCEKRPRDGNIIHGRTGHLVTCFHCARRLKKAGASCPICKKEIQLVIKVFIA
Target sequence (Q00987 whole entry, looked up): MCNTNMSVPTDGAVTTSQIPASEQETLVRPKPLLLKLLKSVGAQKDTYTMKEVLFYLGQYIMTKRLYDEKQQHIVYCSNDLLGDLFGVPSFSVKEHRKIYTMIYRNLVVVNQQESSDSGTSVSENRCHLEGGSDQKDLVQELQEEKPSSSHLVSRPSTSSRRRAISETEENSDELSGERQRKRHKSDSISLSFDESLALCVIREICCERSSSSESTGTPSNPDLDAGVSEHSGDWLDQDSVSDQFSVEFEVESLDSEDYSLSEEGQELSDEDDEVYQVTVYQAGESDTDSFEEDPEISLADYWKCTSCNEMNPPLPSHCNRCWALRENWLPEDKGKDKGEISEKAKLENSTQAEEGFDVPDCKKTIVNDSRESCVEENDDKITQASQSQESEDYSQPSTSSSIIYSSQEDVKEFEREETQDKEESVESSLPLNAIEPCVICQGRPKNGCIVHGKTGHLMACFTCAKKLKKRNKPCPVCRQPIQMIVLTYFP
697 NFkB inh: inhibitors of the PMA/ionomycin-induced NF-kB reporter in 697 B cells; actives 0.33% (n = 330,000); inhibition, % at 4 µM; 697 B-cell NF-kB luciferase reporter, 16 h; AID 435022; in the data active = inhibition above about 35%
Jurkat NFkB inh: inhibitors of the PMA/ionomycin-induced NF-kB reporter in Jurkat cells; PMA/ionomycin-induced NF-kB luciferase reporter, luminescence; inhibition, % at 4 µM; actives 0.53% (n = 330,000); AID 435003; in the data active = inhibition above about 50%
Jurkat NFkB conf: lowers PMA/ionomycin-induced NF-kB signal in Jurkat cells; shares compounds with Jurkat NFkB inh; Jurkat NF-kB luciferase, 16 h; inhibition, % at 4 µM; actives 27% (n = 2,700);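 active = inhibition reaching about 45% at 4 µM in either replicate, limit read from the data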
Numbers stand for hits; - = inactive; . = not tested or not shown.

SMILES	aSyn 5UTR inh	Gli-Sufu antag	KLF5 inh	Mdm2-MdmX inh	697 NFkB inh	Jurkat NFkB inh	Jurkat NFkB conf
COc1ccccc1/C=C/C(=O)Nc1ccc2c(c1)OCCO2	-	-	-	-	-	-	.
CCCNC(=O)CN1C(=O)COc2ccc(S(=O)(=O)N3CC(C)CC(C)C3)cc21 (stereo not given)	-	-	-	-	-	-	.
O=C(Nc1ccc(-c2nc3ccccc3o2)cc1)C1CCCO1 (stereo not given)	-	-	-	-	-	-	-
COc1ccc(CCN2C(=O)N[C@@H](C(C)C)C2=O)cc1	-	-	-	-	-	-	.
Cc1onc(-c2ccccc2)c1C(=O)Nc1cc(C(F)(F)F)ccc1N1CCOCC1	-	-	-	-	-	56	-
O=C(CSc1nc2nn(-c3ccccc3)c(=O)c-2c2n1CCCCC2)c1ccc(O)c(O)c1	.	-	.	-	-	-	.
COc1ccc(NC(=O)COc2cccc3c2OC(C)(C)C3)cc1OC	.	-	.	-	-	-	.
COc1ccc(OC)c(CCNC(=O)Cn2nc(C)c3c(C)n(-c4ccc(C)cc4)nc3c2=O)c1	-	-	-	-	-	56	66
O=S1(=O)CCN2N=C(C3CC3)SC2=N1	-	-	-	-	-	-	.
[O-][n+]1onc2c1CCc1c-2nn(-c2ccccc2Cl)[n+]1[O-]	-	-	-	-	-	59	-
Cc1cc2c(cc1C)C(c1cc(Br)ccc1F)CC(=O)N2 (stereo not given)	65	-	-	-	-	57	-
Cc1ccc(S(=O)(=O)Nc2ccc(-c3cn4ccc(C)cc4n3)cc2)cc1	-	-	-	-	-	-	.
Cc1cc(NC(=O)CSc2nc(C3CC3)nc3sc(C)c(C)c23)no1	-	-	-	-	-	51	-
CCOc1cc(N2CCOCC2)c(OCC)cc1NC(=O)COC(=O)CCOc1cc(C)ccc1C	-	-	.	-	-	-	.
COC(=O)C1C(=O)c2c([nH]c(C(=O)OC3CCCC3)c2C)CC1C (stereo not given)	-	-	-	-	-	-	-
CC1CCC(C(C)C)C(OC(=O)C[n+]2cc(-c3ccc(Cl)cc3)n3c2CCC3)C1 (stereo not given)	-	-	-	-	-	-	.
CN1CCN(c2ccc(-c3cccc(NC(=O)COc4ccc(Cl)cc4)c3)nn2)CC1	-	-	.	-	-	-	-
COC(=O)c1cc(Cl)c(NC(=O)/C=C/c2ccc(OC)cc2)cc1OC	-	-	-	-	-	51	-
C/C(=C\c1ccc(F)cc1)C(=O)c1c(C)cc(C)[nH]c1=O	-	-	-	-	-	-	.
CC(=O)O[C@H]1C(=O)[C@@]2(C)C([C@H](OC(=O)c3ccccc3)[C@]3(O)C[C@H](OC(=O)[C@H](O)[C@@H](NC(=O)c4ccccc4)c4ccccc4)C(C)=C1C3(C)C)[C@]1(OC(C)=O)CO[C@@H]1C[C@H]2O (stereo not given in full)	102	-	-	-	-	67	70
O=C(/C=C/c1ccc(Cl)cc1Cl)N1CCc2ccccc21	-	-	-	-	-	-	-
Cc1nc2cc(NC(=O)c3ccc(Br)s3)ccc2s1	-	-	-	-	-	-	-
COc1cc(NCCCCCCCN)c2ncccc2c1	-	-	-	-	-	93	60
O=[N+]([O-])c1ccc(N2CCN(Cc3ccc(Br)o3)CC2)cc1	-	-	-	-	-	52	-
CC(C)(C)c1ccc(/C=C/C(=O)NC2=NCCS2)cc1	-	-	-	-	-	-	-
SMILES	aSyn 5UTR inh	Gli-Sufu antag	KLF5 inh	Mdm2-MdmX inh	697 NFkB inh	Jurkat NFkB inh	Jurkat NFkB conf
CCCCNc1c(-c2ccc(SC3CCCCC3)cc2)nc2ccccn12	-	-	.	-	-	-	-
O=c1[nH]c(=S)[nH]c2sc3c(c12)CCCCCC3	-	.	-	-	-	-	.
Cc1ncccc1C(=O)N1CCCC(CNC(=O)C2(c3ccc(Cl)cc3)CC2)C1 (stereo not given)	-	-	-	-	-	-	.
COc1cccc(Cn2c(C3CC3)nc3ccc(NC(=O)c4ccco4)cc3c2=O)c1	.	.	-	.	.	.	.
O=C(Nc1ccc2ccccc2c1)c1cccc(F)c1	-	-	-	-	-	-	-
COc1cccc(/C=N/NC(=O)c2cc3c(OC)cccc3[nH]2)c1OC	-	-	-	-	-	-	.
COc1ccccc1C(=O)N1CCN(c2cccc(C(F)(F)F)c2)CC1	-	-	-	-	-	66	-
FC(F)(F)c1cnc(COc2ccc(Cl)cc2Cl)c(Cl)c1	-	-	-	-	-	-	.
CC1CCN(c2cc(N3CCOCC3)c([N+](=O)[O-])cc2F)CC1	-	-	-	-	-	-	.
N#C/C(=C\c1ccncc1)c1ccccn1	-	-	-	-	-	-	.
CCOC(=O)N1CCN(c2ccncc2S(=O)(=O)N2CCCCC2)CC1	-	-	-	-	-	-	.
COc1ccc(-n2ncc3c2CC(C)(C)CC3NC(=O)Cc2nonc2C)cc1 (stereo not given)	-	-	-	-	-	-	.
Cc1ccc(N(CC(=O)NCc2ccc(Cl)cc2)S(C)(=O)=O)cc1	-	-	-	-	-	-	.
COc1ccc(C(=O)COc2ccc(C(C)=O)cc2OC)cc1OC	.	-	.	.	.	.	.
CCCCN(CC(=O)NCCOC)C(=O)Cn1nnc2ccccc21	-	-	-	-	-	-	.
N#CC1=C(N)Oc2cc(N)ccc2C1c1ccc(Cl)cc1 (stereo not given)	-	-	-	-	-	-	.
CCOC(=O)c1c(CSC(=N)N)n(C)c2cc(Br)c(OC(C)=O)cc12	-	-	-	-	-	-	.
Cc1ccc(C2(C(F)(F)F)NC(=O)N3CCCN=C3S2)cc1 (stereo not given)	-	-	-	-	-	52	-
N/C(=N\OC(=O)c1ccc(Cl)cc1)c1ccn[nH]1	-	-	-	-	-	-	-
Cn1c(=NC(=O)c2cccc([N+](=O)[O-])c2)sc2ccccc21	-	-	-	-	-	-	-
CC(=O)O[C@H]1C(=O)[C@]2(C)[C@H]([C@H](OC(=O)c3ccccc3)[C@]3(O)C[C@H](OC(=O)[C@H](O)[C@@H](NC(=O)c4ccccc4)c4ccccc4)C(C)=C1C3(C)C)[C@]1(OC(C)=O)CO[C@@H]1C[C@@H]2O	95	-	.	-	-	71	65
O=C(Nc1ccc(S(=O)(=O)Nc2nccs2)cc1)c1cccc(N2C(=O)c3ccccc3C2=O)c1	-	-	-	-	-	-	.
CC1CCN(CC(=O)n2c3c(c4ccccc42)CCCC3)CC1	-	-	-	-	-	-	.
Cc1ccc(N/N=C(\C#N)C(=N)N2CCCCCC2)cc1	-	-	-	-	-	-	-
COc1ccc(C(=O)Nc2ccc([N+](=O)[O-])cn2)c(OC)c1	-	-	-	-	-	-	-
CN1CCc2c(sc(NC(=O)c3ccco3)c2C(N)=O)C1	-	-	-	-	-	-	.
O=C(Nc1ccncc1)c1ccc2ccccc2c1	-	-	-	-	-	-	.
O=C(Nc1ccccc1)c1cc(-c2ccccc2Cl)no1	-	-	-	-	-	-	-
CCC(=O)Nc1ccc2c(c1)C(=O)c1ccccc1C2=O	-	-	-	-	-	-	-
